In PubChem BioAssay (Tox21):
“And” between values parts separate entries of the source, which are not always exact repeats. Identical values can stand only once. Inconclusive results are not listed. The source made the active and inactive calls. Unless noted, calls come from the whole dose curve; as a rule, active = well fitted curve in the direction sought with a large enough effect in the repeat runs; inconclusive = weak or mixed curves; inactive = no such curve, though single readings can be large; an effect the other way counts as inactive or inconclusive.

Key:
[1] = A CellTox Green Cytotoxicity Assay to monitor cytotoxicity in HepG2 cells - 0 hour (AID 1224882); note: nearly all actives have a fitted effect of over 35% in size; note: potency is the fitted concentration of half-maximal effect; for Cytotoxicity: % is set by controls: 0 for no effect and ±100 for the full control effect
Summary of the method: (§1)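 First, HepG2 cells (600/well) mixed with reagent were plated; second, after 5 h at 37 C they received compounds via pintool; third, fluorescence was measured at 0 h through 40 h at 8 h intervals.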

[2] = A CellTox Green Cytotoxicity Assay to monitor cytotoxicity in HepG2 cells - 32 hour (AID 1224883); note: nearly all actives have a fitted effect of over 50% in size; note: potency is the fitted concentration of half-maximal effect
Summary of the method: as §1

[3] = A CellTox Green Cytotoxicity Assay to monitor cytotoxicity in HEK293 cells - 8 hour (AID 1224884); note: nearly all actives have a fitted effect of over 35% in size; note: potency is the fitted concentration of half-maximal effect; for cytotoxicity increase: % is set by controls: 0 for no effect and ±100 for the full control effect
Summary of the method: (§2)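 Dead-cell fluorescence measured kinetically: asymmetric cyanine dye, HEK293, 600 cells/well, 5 h settle, 23 nL cpd/DMSO, 37 C, reads 0–40 h every 8 h.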

[4] = qHTS RealTime-Glo MT Cell Viability Assay in HepG2 cells - 16 hour (AID 1224885); note: nearly all actives have a fitted effect of over 50% in size; note: potency is the fitted concentration of half-maximal effect
Summary of the method: (§3)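 Real-time, nonlytic viability: 600 HepG2 cells/well mixed with NanoLuc enzyme plus prosubstrate; 5 h settle, compound (DMSO) added by pintool; luminescence monitored over 40 h at 37 C.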

[5] = qHTS RealTime-Glo MT Cell Viability Assay in HEK293 cells - 8 hour (AID 1224887); note: nearly all actives have a fitted effect of over 50% in size; note: potency is the fitted concentration of half-maximal effect; for activity change, negative = cytotoxicity: top concentration of the series differs between compounds; % is set by controls: 0 for no effect and ±100 for the full control effect
Summary of the method: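 600 HEK293 cells per well, dispensed already mixed with RealTime-Glo MT reagents. Compound dosing came 5 h later. The same wells were read for luminescence at 0, 8, 16, 24, 32 and 40 h of exposure at 37 C.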

[6] = A CellTox Green Cytotoxicity Assay to monitor cytotoxicity in HEK293 cells - 16 hour (AID 1224888); note: nearly all actives have a fitted effect of over 35% in size; note: potency is the fitted concentration of half-maximal effect
Summary of the method: as §2

[7] = qHTS RealTime-Glo MT Cell Viability Assay in HepG2 cells - 0 hour (AID 1224889); note: nearly all actives have a fitted effect of over 50% in size; note: potency is the fitted concentration of half-maximal effect
Summary of the method: as §3

[8] = qHTS assay to identify small molecule antagonists of the androgen receptor (AR) signaling pathway using the MDA cell line in the presence of 0.5 nM R1881 - cell viability counter screen (AID 1259242); note: nearly all actives have a fitted effect of over 45% in size; note: potency is the fitted concentration of half-maximal effect
Summary of the method: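 qHTS format. MDA-kb2 (MMTV-luc, AR/GR responsive) + cpd + 0.5 nM R1881 final, 16 hr 37C/0% CO2 → CellTiter-Fluor 30 min → fluorescence intensity.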

[9] = qHTS assay to identify small molecule HDAC inhibitors (AID 1259364); note: potency is the fitted concentration of half-maximal effect;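 note: wild-type HCT-116 cells with endogenous class I/II HDAC activity; nearly all actives have a fitted effect of over 45% in size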
Summary of the method: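 Quantitative high-throughput format: overnight-seeded HCT-116 cells got compounds for 2 hr at 37C; HDAC-Glo I/II reagent added, 30 min RT, luminescence measured.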

[10] = qHTS assay to identify small molecule HDAC inhibitors - cell viability counter screen (AID 1259365); note: nearly all actives have a fitted effect of over 50% in size; note: potency is the fitted concentration of half-maximal effect
Summary of the method: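 After overnight seeding at 1,500 cells per well, wild-type HCT-116 cultures took up compounds in DMSO for 2hr at 37 C. Viable cell content came from luminescence with CellTiter-Glo.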

[11] = qHTS assay to identify small molecule agonists of the sonic hedgehog signaling (Shh) pathway - cell viability counter screen (AID 1259366); note: nearly all actives have a fitted effect of over 50% in size; note: potency is the fitted concentration of half-maximal effect
Summary of the method: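 Same-well cytotoxicity read. Gli1-Luc reporter 3T3 cells; compounds 24hr, 37C/5% CO2; CellTiter-Fluor fluorescence.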

[12] = qHTS assay to identify small molecule antagonists of the sonic hedgehog signaling (Shh) pathway - cell viability counter screen (AID 1259367); note: nearly all actives have a fitted effect of over 55% in size; note: potency is the fitted concentration of half-maximal effect
Summary of the method: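 Fluorescence read-out (CellTiter-Fluor, 1 hr at 37C) taken after 23 hr compound treatment of 3T3 Gli1-Luc cells stimulated with conditioned medium. Cells were seeded at 2,000 per well and pre-incubated 4 hr.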

[13] = qHTS assay to identify small molecule agonists of the sonic hedgehog signaling (Shh) pathway (AID 1259368; calls by dose curve;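 note: NIH/3T3-derived 3T3Gli1-Luc cells carrying a stable Gli1-driven firefly luciferase reporter; series mostly up to about 92 µM; % is set by controls: 0 for no effect and ±100 for the full control effect; nearly all actives have a fitted effect of over 15% in size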)
Summary of the method: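 Quantitative high-throughput format using a Gli1-driven firefly luciferase reporter line derived from NIH/3T3 cells. After a 24 hr compound treatment at 37 C and 5% CO2, luminescence reported Gli1 response element activity.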

[14] = qHTS assay to identify small molecule antagonists of the estrogen receptor alpha (ER-alpha) signaling pathway using the BG1 cell line in the presence of 0.1 nM 17-beta-estradiol - cell viability counter screen (AID 1259241); note: nearly all actives have a fitted effect of over 40% in size; note: potency is the fitted concentration of half-maximal effect
Summary of the method: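 Estradiol-stimulated (0.1 nM) VM7Luc4E2 cells exposed to compounds 22 hr; viability measured by fluorescence of cleaved CellTiter-Fluor substrate after 30 min.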

[15] = molecular target: Estrogen receptor (Homo sapiens) (UniProt P03372); assay: qHTS assay to identify small molecule antagonists of the estrogen receptor alpha (ER-alpha) signaling pathway using the BG1 cell line in the presence of 0.1 nM 17-beta-estradiol (AID 1259244); note: nearly all actives have a fitted effect of over 50% in size; note: potency is the fitted concentration of half-maximal effect
Summary of the method: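 Reporter is a stably transfected luciferase under four estrogen responsive elements in VM7Luc4E2 cells expressing native full-length ER-alpha; inhibition of 0.1 nM (final) 17beta-estradiol-driven signal over 22 h is read by luminescence.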

[16] = A CellTox Green Cytotoxicity Assay to monitor cytotoxicity in HepG2 cells - 8 hour (AID 1224890); note: nearly all actives have a fitted effect of over 45% in size; note: potency is the fitted concentration of half-maximal effect
Summary of the method: as §1

[17] = qHTS assay to identify small molecule antagonists of the sonic hedgehog signaling (Shh) pathway (AID 1259369; calls by dose curve; note: potency is the fitted concentration of half-maximal effect; nearly all actives have a fitted effect of over 45% in size)
Summary of the method: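 Stable Gli1-Luc reporter NIH/3T3 clone; quantitative HTS in stimulated mode with conditioned medium. Luminescence measured after 24hr compound treatment at 37 C.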

[18] = qHTS RealTime-Glo MT Cell Viability Assay in HEK293 cells - 24 hour (AID 1224886); note: nearly all actives have a fitted effect of over 50% in size; note: potency is the fitted concentration of half-maximal effect
Summary of the method: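 Cells + reagent dispensed (600 cells/well, HEK293) → 5 h at 37 C/5% CO2 → 23 nL compound in DMSO pinned → 40 h at 37 C → luminescence read at 0, 8, 16, 24, 32, 40 h.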

[19] = molecular target: Androgen receptor (Homo sapiens) (UniProt P10275); assay: qHTS assay to identify small molecule antagonists of the androgen receptor (AR) signaling pathway using the MDA cell line in the presence of 0.5 nM R1881 (AID 1259243)
Summary of the method: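 Antagonist mode quantitative HTS in MDA-kb2 MMTV-luciferase cells, agonist R1881 at 0.5 nM final, 16 hr exposure at 37C and 0% CO2, luminescent detection.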

[20] = qHTS assay to identify small molecule phospholipidosis (PLD) inducers (AID 1259344; active = well fitted curve in the direction sought with a large enough effect; an effect the other way counts as inactive or inconclusive; note: % is set by controls: 0 for no effect and ±100 for the full control effect)
Summary of the method: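 Read-out is LipidTOX Red fluorescence (ex 595/em 615) imaged in HepG2 cells after 24 h compound exposure at 37 C, with Hoechst nuclear counterstain (ex 352/em 461) allowing per-cell normalisation.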

Sequence of Estrogen receptor (Homo sapiens) (P03372 whole entry, looked up): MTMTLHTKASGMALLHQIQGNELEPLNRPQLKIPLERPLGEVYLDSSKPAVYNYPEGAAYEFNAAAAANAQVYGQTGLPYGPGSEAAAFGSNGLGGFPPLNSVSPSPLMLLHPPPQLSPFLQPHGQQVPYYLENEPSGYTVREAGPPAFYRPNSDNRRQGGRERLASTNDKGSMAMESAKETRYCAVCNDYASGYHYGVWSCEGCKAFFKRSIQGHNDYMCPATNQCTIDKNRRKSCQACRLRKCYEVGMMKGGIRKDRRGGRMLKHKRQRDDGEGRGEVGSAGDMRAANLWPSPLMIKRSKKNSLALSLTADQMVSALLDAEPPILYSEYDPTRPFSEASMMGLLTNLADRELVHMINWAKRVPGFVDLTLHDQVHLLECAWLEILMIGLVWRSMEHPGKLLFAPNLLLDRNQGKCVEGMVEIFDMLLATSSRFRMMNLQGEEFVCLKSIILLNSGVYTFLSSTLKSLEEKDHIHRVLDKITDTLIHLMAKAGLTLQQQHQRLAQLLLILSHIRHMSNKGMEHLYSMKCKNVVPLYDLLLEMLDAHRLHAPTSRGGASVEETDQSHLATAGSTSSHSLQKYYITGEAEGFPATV
Sequence of Androgen receptor (Homo sapiens) (P10275 whole entry, looked up): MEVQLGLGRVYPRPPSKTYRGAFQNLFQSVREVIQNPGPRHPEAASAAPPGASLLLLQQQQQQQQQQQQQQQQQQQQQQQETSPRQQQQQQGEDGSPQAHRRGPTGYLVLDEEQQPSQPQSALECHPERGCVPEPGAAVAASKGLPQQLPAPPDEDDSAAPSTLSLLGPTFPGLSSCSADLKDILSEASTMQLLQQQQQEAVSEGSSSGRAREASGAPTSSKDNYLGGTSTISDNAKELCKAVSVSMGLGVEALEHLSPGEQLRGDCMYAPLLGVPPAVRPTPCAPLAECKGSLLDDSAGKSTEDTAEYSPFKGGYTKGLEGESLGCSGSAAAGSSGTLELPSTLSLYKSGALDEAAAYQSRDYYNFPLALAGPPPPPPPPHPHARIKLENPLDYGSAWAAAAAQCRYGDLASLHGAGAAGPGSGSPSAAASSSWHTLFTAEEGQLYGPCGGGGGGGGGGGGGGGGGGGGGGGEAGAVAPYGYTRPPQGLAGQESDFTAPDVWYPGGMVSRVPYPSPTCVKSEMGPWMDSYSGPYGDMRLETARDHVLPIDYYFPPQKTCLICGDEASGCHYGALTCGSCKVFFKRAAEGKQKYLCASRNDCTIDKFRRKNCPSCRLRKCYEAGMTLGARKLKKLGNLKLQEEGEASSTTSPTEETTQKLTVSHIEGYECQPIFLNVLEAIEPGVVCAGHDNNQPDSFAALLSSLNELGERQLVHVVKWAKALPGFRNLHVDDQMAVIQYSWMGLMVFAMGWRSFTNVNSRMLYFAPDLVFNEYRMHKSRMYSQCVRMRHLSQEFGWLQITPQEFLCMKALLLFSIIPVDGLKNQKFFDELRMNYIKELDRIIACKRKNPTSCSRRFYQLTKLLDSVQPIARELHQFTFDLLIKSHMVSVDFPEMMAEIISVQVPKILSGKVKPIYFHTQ

O=[N+]([O-])O.O=[N+]([O-])O.[Cd]
inactive: Potency [1] | Potency [3] | Potency [4] | Potency [5] | Potency [6] | Potency [7] | Potency [8] | Potency [9] | Potency [10] | Potency [13]
active: Potency [2] 43.6 µM | Potency [11] 8.63 µM | Potency [12] 15.4 µM

CC(C)[C@H](C(=O)O[C@H](C#N)c1cccc(Oc2ccccc2)c1)c1ccc(Cl)cc1
inactive: Potency [1] | Potency [2] | Potency [3] | Potency [4] | Potency [6] | Potency [7] | Potency [14] | Potency [8] | Potency [9] | Potency [10] | Potency [11] | Potency [13]

Oc1ccc(C2(c3ccc(O)cc3)c3ccccc3-c3ccccc32)cc1
inactive: Potency [1] | Potency [3] | Potency [6] | Potency [7] | Potency [8] | Potency [9] | Potency [10] | Potency [13]
active: Potency [2] 61.6 µM | Potency [4] 49 µM | Potency [15] 1.72 µM | Potency [11] 54.5 µM | Potency [12] 27.3 µM

COP(=O)(OC)SCn1c(=O)oc2cc(Cl)cnc21
inactive: Potency [1] | Potency [2] | Potency [3] | Potency [4] | Potency [5] | Potency [6] | Potency [7] | Potency [16] | Potency [14] | Potency [8] | Potency [15] | Potency [10] | Potency [13]

[Cd+2].[Cl-].[Cl-]
inactive: Potency [1] | Potency [3] | Potency [4] | Potency [5] | Potency [6] | Potency [7] | Potency [16] | Potency [14] | Potency [8] | Potency [9] | Potency [10] | Potency [13]
active: Potency [2] 22.1 µM and 24.5 µM | Potency [11] 4.9 µM and 10.9 µM | Potency [12] 3.89 µM and 9.69 µM | Potency [17] 245 nM and 486 nM

N#C/C=C/C#N
inactive: Potency [1] | Potency [2] | Potency [3] | Potency [4] | Potency [6] | Potency [16] | Potency [14] | Potency [8] | Potency [15] | Potency [9] | Potency [10] | Potency [12] | Potency [13]

Cc1cc(SCc2sc(-c3ccc(C(F)(F)F)c(F)c3)nc2C)ccc1OCC(=O)O
inactive: Potency [1] | Potency [2] | Potency [3] | Potency [4] | Potency [6] | Potency [7] | Potency [16] | Potency [14] | Potency [8] | Potency [15] | Potency [10] | Potency [13]
active: Potency [11] 43.3 µM | Potency [12] 30.6 µM

CC(=O)[O-].CC(=O)[O-].[Hg+2]
inactive: Potency [1] | Potency [13]
active: Potency [2] 1.74 µM | Potency [3] 43.6 µM | Potency [4] 2.45 µM | Potency [5] 2.19 µM | Potency [6] 24.5 µM | Potency [7] 30.9 µM | Potency [14] 17.2 µM | Potency [8] 7.7 µM | Potency [9] 19.3 µM | Potency [10] 61.1 µM | Potency [11] 2.17 µM | Potency [12] 4.33 µM | Potency [17] 0.686 µM

Oc1c(Br)c(Br)c(Br)c(Br)c1Br
inactive: Potency [1] | Potency [2] | Potency [3] | Potency [4] | Potency [6] | Potency [7] | Potency [16] | Potency [14] | Potency [9] | Potency [10] | Potency [12] | Potency [13]

CNC(C)Cc1ccc2c(c1)OCO2 (stereo not drawn)
inactive: Potency [1] | Potency [2] | Potency [3] | Potency [18] | Potency [5] | Potency [6] | Potency [7] | Potency [16] | Potency [14] | Potency [8] | Potency [19] | Potency [15] | Potency [20] | Potency [9] | Potency [10] | Potency [13]
active: Potency [17] 18.9 µM

N#CC(Cl)Cl
active: Potency [1] 1.51 µM | Potency [16] 1.51 µM
inactive: Potency [2] | Potency [3] | Potency [4] | Potency [6] | Potency [7] | Potency [14] | Potency [8] | Potency [19] | Potency [9] | Potency [10] | Potency [12] | Potency [13]

CC1(C)C(/C=C(\Cl)C(F)(F)F)C1C(=O)OC(C#N)c1cccc(Oc2ccccc2)c1 (stereo not drawn)
inactive: Potency [1] | Potency [2] | Potency [3] | Potency [4] | Potency [6] | Potency [7] | Potency [16] | Potency [14] | Potency [8] | Potency [9] | Potency [10] | Potency [12] | Potency [13]

CCOP(=S)(OCC)SCCS(=O)(=O)CC
inactive: Potency [1] | Potency [2] | Potency [3] | Potency [4] | Potency [18] | Potency [6] | Potency [16] | Potency [14] | Potency [8] | Potency [15] | Potency [9] | Potency [10] | Potency [13]

CC(C)CCCCCCCOP(=O)(Oc1ccccc1)Oc1ccccc1
inactive: Potency [1] | Potency [2] | Potency [3] | Potency [4] | Potency [6] | Potency [7] | Potency [16] | Potency [14] | Potency [8] | Potency [15] | Potency [9] | Potency [10] | Potency [11] | Potency [12] | Potency [13]

c1cc[c]([Sb]([c]2ccccc2)[c]2ccccc2)cc1
inactive: Potency [1] | Potency [2] | Potency [3] | Potency [4] | Potency [5] | Potency [6] | Potency [7] | Potency [16] | Potency [14] | Potency [8] | Potency [9] | Potency [10] | Potency [11] | Potency [12] | Potency [13]
active: Potency [17] 12.2 µM

CN(C)C(=S)[S-].CN(C)C(=S)[S-].[Cu+2]
inactive: cytotoxicity [1] 0.299% [at 15.8 µM] | cytotoxicity increase [3] -12.4% [at 15.8 µM] | activity change, negative = cytotoxicity [7] -22.4% [at 15.8 µM] | activity change, negative = inhibition [9] -15% [at 19 µM] | activity change [13] -10.5% [at 18.9 µM, hits give high values]
active: Potency [2] 2.99 µM | Potency [4] 3.77 µM | Potency [18] 1.34 µM | Potency [6] 2.38 µM | Potency [14] 1.67 µM | Potency [8] 5.92 µM | Potency [11] 2.64 µM | Potency [12] 3.33 µM | Potency [17] 1.49 µM
